Test results published in ChEMBL document CHEMBL3988442, “University of Dundee, Small-Polar-MMV Screening Library” (2021).
The campaign covered roughly 38,000 compounds. About 1,200 (3.2%) showed an effect of 50% or more. The median lay at about -58%. Shown is part of a subset that was picked to be rich in strong results.

Test system: Plasmodium falciparum
Test: Calibr Malaria Delayed Death Assay SOP
Type: functional, organism-based
Design: scale not given: in the data most compounds retested in dose-response had high values
Conditions: concentration 4.99e-06 (unit not given; other assays of the set use mol/L)

## CCS(=O)(=O)N1CCCn2nnc(CNC(C)=O)c2C1
  Percent Effect: -63.27%

## CS(=O)(=O)NCC1CCCCN1Cc1ccccc1C#N (stereo unspecified)
  Percent Effect: -35.93%

## Cc1cc(Br)ccc1NCc1ccc(C(=O)N(C)C)[nH]1
  Percent Effect: -35.81%

## NC(=O)Cn1cnc2nc3n(c2c1=O)CCC3
  Percent Effect: -106.4%

## CCc1ccccc1OCCN(C)C(=O)CCN1CCCO1
  Percent Effect: -98.11%

## O=C(CN1CCCS1(=O)=O)Nc1ccc(OC2CCCC2)cc1
  Percent Effect: -131%

## O=C(c1ccc2c(c1)OCO2)N1CCCSCC1CN1CCCC1 (stereo unspecified)
  Percent Effect: -7.883%

## Fc1ccc(CN2CCCC2Cn2cncn2)c2ncccc12 (stereo unspecified)
  Percent Effect: 10.61%

## COCCN(C)C(=O)Cn1cccc(OC)c1=O
  Percent Effect: -122.8%

## CS(=O)(=O)CCCNC1(c2cccc(F)c2)CC1
  Percent Effect: -29.12%

## COc1ccc(Nc2c[nH]c(=O)[nH]c2=O)cc1
  Percent Effect: -70.96%

## O=C(COc1coc(CN2CCCC2)cc1=O)Nc1ccc(Cl)c(Cl)c1
  Percent Effect: -65.99%

## Cc1cnc(N2C[C@H]3CCN(CC4CC4)C[C@H]3C2)nc1.O=C(O)C(F)(F)F
  Percent Effect: 63.65%

## COc1cc(C)ccc1OCCC(=O)N1CCC(N2CC=CC2)C1 (stereo unspecified)
  Percent Effect: -87.08%

## Cc1cc2n(n1)CC(CNC1CCN(C3CC3)CC1)CN2 (stereo unspecified)
  Percent Effect: -73.71%

## COc1cc(CCC(=O)NCC2CC2)ccc1OCC(F)(F)F
  Percent Effect: -33.72%

## CN1CCCC1CCn1ccnc1-c1nc2ccccc2[nH]1 (stereo unspecified)
  Percent Effect: 72.06%

## COCC1(Nc2nc(C)nc3c2cnn3C)CCCC1
  Percent Effect: -148.5%

## COc1cccc([C@@H]2CCN(Cc3[nH]nc(C)c3Cl)C[C@H]2O)c1
  Percent Effect: -13.94%

## CCc1noc(CN(Cc2cccs2)C2CC2)n1
  Percent Effect: -139.3%

## Cc1cc(C(=O)N2CCC3(C2)CN(c2ccsc2)C(=O)CN3C)[nH]n1.O=C(O)C(F)(F)F (stereo unspecified)
  Percent Effect: -16.33%

## CN(C)CC1(O)CCCN(Cc2ccccc2OCC(=O)N(C)C)C1 (stereo unspecified)
  Percent Effect: -89.01%

## O=C(O)C1(O)CCN(c2ccnc3c(C(F)(F)F)cccc23)CC1
  Percent Effect: -178.3%

## O=C1CN(C(=O)c2ccc(Cl)cc2)CC(O)CN1Cc1cccs1 (stereo unspecified)
  Percent Effect: -105.2%

## O=C(c1ccc(=O)[nH]c1)N1C[C@@H]2CC[C@H](C1)N(Cc1ccccc1)C2
  Percent Effect: -23.45%

## COc1ccc(CN2CCOCC3(CCN(C4CCOCC4)C3)C2)cc1.O=C(O)C(F)(F)F.O=C(O)C(F)(F)F (stereo unspecified)
  Percent Effect: 59.83%

## CN(Cc1nnc(C2CC2)n1C)S(=O)(=O)c1ccccc1F
  Percent Effect: -15.64%

## CN1CCO[C@@H]2CN(S(=O)(=O)c3cccs3)CC[C@@H]2C1.O=C(O)C(F)(F)F
  Percent Effect: -26.8%

## CC(O)CN1CCC(CNCc2cccc(C(F)(F)F)c2)CC1 (stereo unspecified)
  Percent Effect: 82.43%

## CC1CCN(CCCNS(=O)(=O)Cc2ccccc2F)CC1
  Percent Effect: 25.53%

## NC(=O)C1CCN(CCCNC(=O)Nc2nccs2)CC1
  Percent Effect: -52.35%

## O=C(NCCNC(=O)c1ccc(Br)cc1)c1ccc(O)cc1
  Percent Effect: 27.41%

## COc1ccc(C)cc1CC(=O)NC1(C#N)CCOCC1
  Percent Effect: -117.4%

## CCN(CC1CN(Cc2nc(C3CC3)no2)CCO1)c1cccnn1 (stereo unspecified)
  Percent Effect: 72.53%

## CC(NCCc1nccn1Cc1ccccc1)c1ccsc1 (stereo unspecified)
  Percent Effect: 82.98%

## CC(C(=O)Nc1sccc1C(N)=O)N(C)CCOc1ccccc1 (stereo unspecified)
  Percent Effect: 2.405%

## CN1CCCN(c2ccc(F)cc2CNC(=O)c2ccsc2)CC1
  Percent Effect: 59.32%

## COc1ccccc1-c1ncc(CN2CCCC[C@H](N(C)C)C2)s1
  Percent Effect: 69.91%

## Fc1ccc(CN2CCO[C@H]3[C@H](OCC4CCCC4)CC[C@@H]32)cc1.O=C(O)C(F)(F)F
  Percent Effect: -74.43%

## CN(Cc1ccco1)[C@@H]1CN(Cc2ccoc2)C[C@@H]2CCCO[C@@H]21
  Percent Effect: 59.2%

## Cc1c(C(=O)N2CCN(C)CC2)n(C)c2ccc(Cl)cc12
  Percent Effect: -1.924%

## COCCOc1ccccc1CNCC1COC2(CCCC2)O1 (stereo unspecified)
  Percent Effect: 73.59%

## CN(C)CCNCC1CCOC(C)(C)C1 (stereo unspecified)
  Percent Effect: -38.44%

## O=C(CN1CCCC1Cn1cncn1)Nc1ccnn1C1CCCC1 (stereo unspecified)
  Percent Effect: -46.57%

## COc1ccc2c(c1)C(NCCc1ncc(C)s1)CCCO2 (stereo unspecified)
  Percent Effect: -37.71%

## CN1CCCCc2c1nc1c(c2N)CCCC1
  Percent Effect: 64.21%

## CC(C)NC(=O)CCN1CCCC1c1cccc2c1OCCO2 (stereo unspecified)
  Percent Effect: 52.1%

## Cc1cc(OC(F)F)c(C(=O)N2CCC(N(C)C)CC2)s1
  Percent Effect: -15.44%

## Cn1cccc1C(=O)N1C[C@@H](OCc2ccncc2)[C@@H]2OCCC[C@@H]21.O=C(O)C(F)(F)F
  Percent Effect: -99.03%

## CCN(CC)C(CNS(=O)(=O)c1ccc(C(N)=O)cc1)c1ccco1 (stereo unspecified)
  Percent Effect: -82.08%

## COc1ccccc1CN(Cc1cccnc1)CC1CCCO1.O=C(O)CC(O)(CC(=O)O)C(=O)O (stereo unspecified)
  Percent Effect: -1.656%
